A selection: hits, their analogues and other compounds. The true share with any hit is near 1.5%.
TrxR1 substrate – substrates of rat thioredoxin reductase 1 | O89049 | purified TrxR1 substrate turnover, NADPH consumption readout | Potency, µM (highest dose often 114 µM), for the others: top-dose activity change, negative = substrate turnover | 0.01% of 390,000 active | AID 588456; further: potency means the concentration at half of the fitted maximal effect; nearly all actives have a fitted effect of over 50% in size
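Rat TrxR1, dispensed at 90 nM, was prereduced with 400 uM NADPH (final) for 5 min at ~22 deg C, then incubated with compound 15 min before 400 uM selenite. A first-read NADPH fluorescence drop versus no-compound background flagged substrates.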
Eya2 inh – blocks the phosphatase activity of human Eya2; Potency, µM (top dose mostly 76.9 µM), for inactives: top-dose activity, negative = inhibition, actives largely listed as inhibitors; 0.006% of 330,000 active; recombinant Eya2, OMFP fluorescence dephosphorylation (OMFP is methylfluorescein phosphate); further: potency means the concentration at half of the fitted maximal effect
Target sequence (O00167 whole entry, looked up): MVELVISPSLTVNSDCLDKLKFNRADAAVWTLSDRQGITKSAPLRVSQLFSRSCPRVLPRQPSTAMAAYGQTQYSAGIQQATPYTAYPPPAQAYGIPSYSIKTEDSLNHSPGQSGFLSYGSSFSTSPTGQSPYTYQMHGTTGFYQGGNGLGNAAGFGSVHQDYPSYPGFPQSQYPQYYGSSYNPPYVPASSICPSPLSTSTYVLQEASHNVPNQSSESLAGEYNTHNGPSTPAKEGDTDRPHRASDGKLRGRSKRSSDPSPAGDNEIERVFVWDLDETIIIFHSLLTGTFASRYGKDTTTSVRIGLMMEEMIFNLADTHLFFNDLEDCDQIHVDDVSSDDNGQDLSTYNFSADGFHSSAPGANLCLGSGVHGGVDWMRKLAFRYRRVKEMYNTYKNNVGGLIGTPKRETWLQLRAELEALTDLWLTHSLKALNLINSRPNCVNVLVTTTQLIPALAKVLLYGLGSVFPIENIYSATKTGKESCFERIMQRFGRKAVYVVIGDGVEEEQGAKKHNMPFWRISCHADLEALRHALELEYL
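Eya2 (0.2 uM) preincubated 10 min at ambient with compound, then OMFP substrate added at 50 uM; 10 min reaction in 50 mM HEPES pH 7.5, 50 mM NaCl, 5 uM MgCl2, 0.05% BSA, 1 mM DTT. Fluorescence read at Ex 485/Em 525 nm.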
IDH1 R132H inh – inhibitors of human mutant IDH1 R132H | O75874 | IDH1-R132H enzyme, NADPH consumption, diaphorase/resazurin fluorescence | Potency, µM (series often up to 76.6 µM), for the others: at the highest dose activity change, negative = inhibition, usual class: inhibitors | 0.093% of 390,000 active; further: potency means the concentration at half of the fitted maximal effect; nearly all actives have a fitted effect of over 65% in size
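IDH1-R132H (0.5 ug/mL) preincubated 30 min with compound, then NADPH (0.016 mM) and alpha-KG (2 mM) added; 80 min at RT, pH 7.5. Remaining NADPH coupled via diaphorase/resazurin to fluorescence (540/590 nm); concentration-response curves normalized to no-enzyme control.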
TrxR1 inh – inhibitors of rat thioredoxin reductase 1 | recombinant rTrxR1, NADPH fluorescence consumption, selenite substrate | O89049 | 1% of 390,000 active | Potency, µM (doses to about 114 µM), inactives show top-dose activity change, negative = inhibition, usual class: inhibitors | AID 588453; further: potency means the concentration at half of the fitted maximal effect; nearly all actives have a fitted effect of over 65% in size
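Rat TrxR1 (90 nM in the dispensed reagent) was pre-reduced with 400 uM NADPH for 5 min at room temperature, then incubated with compound for 15 min. After 400 uM selenite was added, NADPH fluorescence (Ex 340/Em 450 nm) was followed for 8 min.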
Coupling enz – coupling enzyme interference in Giardia aldolase counter-screen | activity change, negative = inhibition, % at 58.2 µM, hits read low | coupling enzyme system counterscreen, AmpLite Red fluorescence | 0.67% of 290,000 active; in the data active means activity change below about -30%
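Counterscreen of the coupled detection system alone, without aldolase: glyceraldehyde-3-phosphate coupling enzymes plus AmpLite Red readout. Compounds at 57.5 uM final, 10 min RT preincubation, 20 min RT reaction, fluorescence 525/598 nm.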
* = called active by the depositor; ? = inconclusive; / = not tested or not shown; [ ] = dose if it differs, or a comment. Unless noted, the call rests on the fitted dose curve; in most records, active means well fitted curve in the direction sought with a large enough effect; inconclusive means small, poorly fitted or top-dose-only effect, or another doubt; inactive means no such curve, though single readings can be large; an effect the other way counts as inactive or inconclusive. On the % scale 0 is the no-effect control and ±100 the full control effect.

SMILES | TrxR1 substrate | Eya2 inh | IDH1 R132H inh | TrxR1 inh | Coupling enz
CC(C)(C)C1C/C(=C/c2ccccn2)C(=O)/C(=C/c2ccccn2)C1 (centres undefined) | 0% | -15% | -4% | 35µM* | 0
CSc1nnc(NC(=O)c2nc(S(=O)(=O)Cc3cccc(C)c3)ncc2Cl)s1 | -4% | 3% | -1% | ? | /
COc1ccc(OC)c(/C=C/C(=O)OCC(=O)N2C(C)CCCC2C)c1 (centres undefined) | 16% | -5% | 0% | 5% | /
N=c1n(CCN2CCOCC2)c2ccccc2n1CC(=O)c1ccc(Cl)c(Cl)c1 | -7% | -10% | 23% | -2% | -31*
O=C(O)c1ccccc1SC1CC(=O)N(c2ccc3c(c2)OCO3)C1=O (centres undefined) | 8% | 20% | 3% | 40µM* | 1
CCn1cc(/C=N/NC(=O)c2ccc(C#N)cc2F)c2ccccc21 | -2% | 0% | 31% | 9% | -32*
COc1cc2nc(N3CCCCC3)nc(NC(C)C)c2cc1OC | 60% | / | / | -5% | /
CS(=O)(=O)c1ccc(/C=C2\C=Cc3ccccc32)cc1 | -10% | / | / | -27% | /
COC(=O)C1=C(C(=O)OC)[C@@H]2N(Cc3ccccc3)c3ccccc3[C@@]23C[C@@H](C(=O)OC)N(C(=O)c2ccco2)C3=N1 | / | / | / | / | 2
O=C1CCC/C(=N/Nc2ccc(Cl)cc2)C1 | -1% | 2% | -1% | ? | -34*
COc1cc(NCCCC(C)N)c2ncccc2c1 (centres undefined) | -7% | 11% | 26% | -25% | -58*
O=C(CCl)N1c2ccccc2Oc2ccc3ccccc3c21 | 8% | / | 25% | 2.5µM* | /
C#CCCOC(=O)N1C2=NC(C(=O)OC)=C(C(=O)OC)[C@@H]3N(CC#CC)c4ccccc4[C@]23C[C@H]1C(=O)OC | / | / | / | / | 1
Cc1cc2cc(CNS(=O)(=O)N(C)C)ccc2[nH]1 | 11%[57.1 µM] | -12% | -6% | 4%[57.1 µM] | -36*
O=C(CC1SC(=O)N(c2ccccc2)C1=O)Nc1ccccc1 (centres undefined) | -2% | 12% | 7% | -9% | 2
O=C(NC1=C(NC2CCS(=O)(=O)C2)C(=O)c2ccccc2C1=O)c1ccccc1 (centres undefined) | 32µM* | 1% | 9% | 50µM* | -62*
Nc1c(C(=O)OCC2CCCO2)c2nc3ccccc3nc2n1-c1ccc2c(c1)OCCO2 (centres undefined) | 6% | -12% | 2% | -11% | -37*
CC1(C)CC2(CC(c3ccccc3F)c3ccc(O)c(O)c3O2)NC(=S)N1 (centres undefined) | 10%[57.1 µM] | 2% | -1% | 2.8µM* | -5
COc1ccc(/C=C2\N=C(C)OC2=O)cc1OC(C)=O | -15% | 6% | -8% | 45µM* | 2
O=C(COC(=O)c1ccc([N+](=O)[O-])o1)Nc1ccc(Br)cc1F | -6% | 2% | -4% | 5µM* | /
O=C(NC1CCCc2ccccc21)c1cnn2c1NC(=C1CC1)C=C2C(F)F (centres undefined) | 1% | / | / | 26% | /
C=C(c1nc2ccccc2s1)C1Cc2cccc3c2N(CCC3)C1 (centres undefined) | -8% | / | / | 27% | /
CCOC(=O)C(NC(=O)NC1CCCCC1)(c1ccccc1)C(F)(F)F (centres undefined) | 9% | -11% | 5% | -23% | 3
C/C(Cn1nnc([N+](=O)[O-])n1)=N\NC(=O)c1ccc(Cl)c(Cl)c1 | -5%[57.1 µM] | -21% | 20% | ? | -43*
CCN1C(=O)[C@H]2[C@H]3[C@H](O)[C@H](O)CC(=O)[C@@H]3CC[C@H]2C1=O | 0% | / | / | 12% | /
SMILES | TrxR1 substrate | Eya2 inh | IDH1 R132H inh | TrxR1 inh | Coupling enz
COc1cc(OC)cc(C(=O)Nc2ccc(NC(=O)c3ccco3)c(C)c2)c1 | -3% | -5% | 1% | 25µM* | 0
Cc1cccc(-n2nnnc2S(C)(=O)=O)c1 | -6%[57.1 µM] | / | 3% | 1.8µM* | /
COc1cc2ccccc2cc1C(=O)OCC(=O)Nc1ccc(Br)cc1 | 17% | / | / | 6% | /
CCCN1C(=O)/C(=c2\sc3nc(=O)c(Cc4ccc(C)cc4)nn3c2=O)c2ccccc21 | -7% | -4% | 4% | ? | 2
C[C@H](O)CON1C(=O)c2ccccc2C1=O | / | / | / | / | 0
C(=C\c1ccnc2ccccc12)/c1cc2c3c(c1)CCCN3CCC2 | 11%[0.0914 µM] | / | / | -12% | /
Cn1cnc([N+](=O)[O-])c1Sc1nc(N)nc2c1ncn2Cc1ccccc1 | -8% | / | 5% | 6.3µM* | /
O=C(C[n+]1ccccc1Br)c1ccc(Cl)cc1 | -5% | / | / | 9% | /
CC[C@H](C)[C@H](NC(=O)[C@@H]1CCCN1C(=O)[C@H](Cc1cnc[nH]1)NC(=O)[C@@H](NC(=O)[C@H](Cc1ccc(O)cc1)NC(=O)[C@@H](NC(=O)[C@H](CCCN=C(N)N)NC(=O)CNC)C(C)C)[C@@H](C)CC)C(=O)O | / | / | / | / | 1
Cc1cc(NS(=O)(=O)c2ccc(NC(=S)NC(=O)c3ccc(Br)cc3)cc2)no1 | 6% | 4% | 7% | 45µM* | 10
CC1(C)C(/C=C/C=C/C=C/C=C2\N(CCCCS(=O)(=O)O)c3ccc4ccccc4c3C2(C)C)=[N+](CCCCS(=O)(=O)[O-])c2ccc3ccccc3c21 | -16% | / | ? | 3.5µM* | /
CCN(CC)S(=O)(=O)c1ccc(N2CCCCC2)c(NC(=O)/C=C/c2ccc(OC)c(OC)c2)c1 | -2% | 4% | 1% | -5% | 2
COc1ccc(C(=O)CN2CCN(c3ccc(F)cc3)CC2)cc1OC | 2% | 2% | 5% | 20µM* | 0
O=C(CSc1ccc2nnc(-c3ccccc3)n2n1)NCc1ccco1 | -1% | -15% | -6% | ? | 1
COc1ccc(N(C(=O)CCC(=O)Nc2cc(C)on2)C(C(=O)NC2CCCC2)c2ccco2)cc1 (centres undefined) | 7%[57.1 µM] | 9% | -4% | 7%[57.1 µM] | -1
C/C=C1\COC(C(=O)NCCN2CCOCC2)(C(F)(F)F)C=C1C=C(C)C (centres undefined) | 1% | / | / | 10µM* | -3
CNc1ccc(C(=O)OCC(=O)NC(=O)NC2CCCCC2)cc1[N+](=O)[O-] | -1% | -13% | -4% | 19% | /
O=C1CCC[C@@H]2CC(Nc3ccccc3)C[C@@H]3CCN1[C@H]23 (some centres undefined) | 3% | / | / | 16% | /
CC(O)C#C[Si](C)(C)c1ccccc1 (centres undefined) | / | / | / | / | -2
NS(=O)(=O)c1ccc(N=Nc2ccc(=O)[nH]c2O)cc1 | 0%[57.1 µM] | 18% | 12% | -48% | -32*
CCOC(=O)c1cnc2ccc(C(=O)OC)cc2c1NCCN1CCOCC1 | 7% | 5% | 4% | 45µM* | -7
CCn1c(C)nc([N+](=O)[O-])c1C(=O)O | 13%[57.1 µM] | 8% | 3% | 26%[57.1 µM] | 1

Screening results from PubChem BioAssay.
